A short description of experiment [1]: small molecules captured by biotinylated probe aFSTL3 – biochemical, small-molecule microarray, fluorescence 635/667, stem cell growth factor project, primary screen (AID 1064).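 Further: measures binding of the biotinylated anti-FSTL3 antibody to printed compounds.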 The conditions noted are these: higher = more signal.
A short description of experiment [2]: binders from COS7 lysate, DM2A8 probe, primary screen, torsin A project, cell lysate, small-molecule microarray, fluorescence 635/667 (AID 1065). The conditions noted are these: higher = more signal, COS7 lysate expressing mutant human TOR1A.
Experiment [3] is described as follows: small molecules captured by biotinylated probe aFGF2 – biochemical, small-molecule microarray, fluorescence 635/667, stem cell growth factor project, primary screen (AID 1067).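 Further: measures binding of biotinylated aFGF2 protein to printed compounds on slides; z-score merges feature fluorescence and signal-to-noise across triplicate slides.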 The following applies: higher = more signal.
Experiment [4] can be described thus: small molecules captured by biotinylated probe aFGF10 – biochemical, small-molecule microarray, fluorescence 635/667, stem cell growth factor project, primary screen (AID 1071).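 Further: score merges 667 nm spot intensity and signal to noise from triplicate slides.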 The conditions noted are these: higher = more signal.
Experiment [5] addresses Neurogenic locus notch homolog protein 2 (Homo sapiens) (UniProt Q04721). Briefly: small molecules binding Notch2 protein – biochemical, small-molecule microarray, 635 nm fluorescence, stem cell growth factors, primary screen (AID 1073). The following applies: higher = more signal.
For experiment [6], the target named is Pro-neuregulin-1, membrane-bound isoform (Homo sapiens) (UniProt Q02297). Description: small molecules binding neuregulin-1 protein – biochemical, small-molecule microarray, fluorescence 635/667, psychiatric disease protein project, primary screen (AID 1075).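 Further: score combines 667 nm spot fluorescence with signal to noise.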 The conditions noted are these: NRG1 binding, 635 nm fluorescence, higher = more signal.
Chain of Pro-neuregulin-1, membrane-bound isoform (Homo sapiens) (Q02297 whole entry, looked up, the tested form may be a part, canonical isoform): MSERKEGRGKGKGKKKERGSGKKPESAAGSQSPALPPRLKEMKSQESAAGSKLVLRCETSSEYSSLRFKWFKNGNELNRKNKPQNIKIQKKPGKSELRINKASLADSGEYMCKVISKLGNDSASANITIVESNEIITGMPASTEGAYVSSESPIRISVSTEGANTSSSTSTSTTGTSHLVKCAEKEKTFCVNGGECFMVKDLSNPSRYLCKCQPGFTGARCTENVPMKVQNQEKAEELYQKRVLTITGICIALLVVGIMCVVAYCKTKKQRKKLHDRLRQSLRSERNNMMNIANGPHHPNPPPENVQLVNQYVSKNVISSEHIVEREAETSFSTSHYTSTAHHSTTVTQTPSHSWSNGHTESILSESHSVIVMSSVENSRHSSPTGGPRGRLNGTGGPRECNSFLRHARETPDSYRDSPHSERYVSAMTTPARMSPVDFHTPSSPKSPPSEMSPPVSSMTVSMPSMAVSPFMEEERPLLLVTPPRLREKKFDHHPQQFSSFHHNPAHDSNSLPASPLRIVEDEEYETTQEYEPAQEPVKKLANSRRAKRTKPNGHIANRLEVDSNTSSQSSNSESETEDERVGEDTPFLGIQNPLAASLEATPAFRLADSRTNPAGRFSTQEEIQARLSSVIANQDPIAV
Experiment [7] has as its system Neuregulin-1 EGF-like domain. Description: small molecules binding NRG1 EGF domain – biochemical, small-molecule microarray, 635 nm fluorescence, primary screen (AID 1081).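 Further: binding of the protein to compounds printed on small-molecule microarray slides.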 The following applies: higher = more signal.
Experiment [8] in a line: FRG1 expression reporter modulators in myotubes – cell-based, C2C12 myotubes, firefly/Renilla luciferase, luminescence, FRG1 inhibition for FSHD, primary screen (AID 1084). The following applies: FRG1 promoter luciferase, higher = more signal, called active from +8 up or from −8 down.
Experiment [9] in a line: small molecules captured by biotinylated probe aFST – biochemical, small-molecule microarray, fluorescence 635/667, stem cell growth factor project, primary screen (AID 1086).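 Further: score merges 667 nm fluorescence with signal-to-noise of each printed compound spot.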 The following applies: higher = more signal.
Experiment [10] is described as follows: binders of probe aHhip on microarray, primary screen, stem cell growth factor project, biochemical, small-molecule microarray, fluorescence 635/667 (AID 1087).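 Further: score merges spot fluorescence at 667nm with spot signal to noise ratio.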 The conditions noted are these: higher = more signal.
The test system of experiment [11] is PRMT1 (protein arginine N-methyltransferase 1). Description: small molecules binding arginine methyltransferase PRMT1 – biochemical, small-molecule microarray, 635 nm fluorescence, primary screen (AID 1088).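 Further: binding of Prmt1 protein to compounds spotted on small-molecule microarray slides.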 The following applies: higher = more signal.
The nature of experiment [12]: growth effects on S. cerevisiae YJM789 – YJM789 clinical isolate, OD600, 24 h, basal, primary screen (AID 1089).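 Further: growth of clinical yeast isolate S. cerevisiae YJM 789 seeded 1000 cells per well; test concentration not given here.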 The conditions noted are these: higher = more signal, called active from +8 up or from −8 down.
Experiment [13] is described as follows: S. pombe growth modifiers, basal conditions – strain 972, OD600, 24 h, no modulator, primary screen (AID 1090).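 Further: basal condition with compound alone and no growth modifier present; test concentration not given here.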 The conditions noted are these: S. pombe 972 growth, higher = more signal, called active from +8 up or from −8 down.
Experiment [14] can be described thus: budding yeast growth modifiers under rapamycin – strain BY4716, OD600, 96 h, primary screen (AID 1091). Further: test concentration not given here. The conditions noted are these: S. cerevisiae BY4716 + rapamycin, higher = more signal, called active from +8 up or from −8 down.
Experiment [15] addresses Torsin-1A-interacting protein 2 (Homo sapiens) (UniProt Q8NFQ8). Briefly: small molecules binding lysate-expressed LULL1 – cell lysate, human LULL1 lysate, 635/667 nm fluorescence, primary screen (AID 1092).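 Further: probe is lysate of COS7 cells overexpressing human LULL1; score merges per-feature 667 nm fluorescence with signal-to-noise.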 The conditions noted are these: small-molecule microarray, hLULL1 lysate binding, 635 nm fluorescence; higher = more signal.
A short description of experiment [16]: optical density change of DRC41 E. coli – strain DRC41, OD650, 24 h, E. coli filamentation project, primary screen (AID 1093).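 Further: MC1000 strain lacking acrAB efflux and sulA so SOS filamentation is blocked; test concentration not given here.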 The following applies: E. coli DRC41 growth, higher = more signal, called active from +8 up or from −8 down.
Experiment [17] in a line: probe aLefty2 binding to arrayed compounds – biochemical, biotinylated probe, 635/667 nm fluorescence, primary screen (AID 1094).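 Further: score merges spot fluorescence near 667 nm with spot signal-to-noise ratio.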 The following applies: small-molecule microarray, higher = more signal.
The subject of experiment [18] is Noggin (protein binding on small-molecule microarray). Description: small molecules binding Noggin protein – biochemical, 635/667 nm fluorescence, primary screen (AID 1095).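 Further: score merges 667 nm feature fluorescence with signal to noise over triplicate slides.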 The conditions noted are these: 635 nm fluorescence, higher = more signal.
In experiment [19] the target is Neurogenic locus notch homolog protein 3 (Homo sapiens) (UniProt Q9UM47). Description: small molecules binding NOTCH3 protein – biochemical, 635/667 nm fluorescence, primary screen (AID 1096). The following applies: small-molecule microarray, 635 nm fluorescence, higher = more signal.
The nature of experiment [20]: probe aEGFR binding to arrayed compounds – biochemical, biotinylated probe, 635/667 nm fluorescence, primary screen (AID 1097).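 Further: probe is a biotinylated anti-EGFR antibody binding compounds printed on slides; score combines fluorescence near 667 nm and signal to noise of each spot.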 The conditions noted are these: small-molecule microarray, higher = more signal.

Active and inactive are the calls of the source.

Chain of Torsin-1A-interacting protein 2 (Homo sapiens) (Q8NFQ8 whole entry, looked up): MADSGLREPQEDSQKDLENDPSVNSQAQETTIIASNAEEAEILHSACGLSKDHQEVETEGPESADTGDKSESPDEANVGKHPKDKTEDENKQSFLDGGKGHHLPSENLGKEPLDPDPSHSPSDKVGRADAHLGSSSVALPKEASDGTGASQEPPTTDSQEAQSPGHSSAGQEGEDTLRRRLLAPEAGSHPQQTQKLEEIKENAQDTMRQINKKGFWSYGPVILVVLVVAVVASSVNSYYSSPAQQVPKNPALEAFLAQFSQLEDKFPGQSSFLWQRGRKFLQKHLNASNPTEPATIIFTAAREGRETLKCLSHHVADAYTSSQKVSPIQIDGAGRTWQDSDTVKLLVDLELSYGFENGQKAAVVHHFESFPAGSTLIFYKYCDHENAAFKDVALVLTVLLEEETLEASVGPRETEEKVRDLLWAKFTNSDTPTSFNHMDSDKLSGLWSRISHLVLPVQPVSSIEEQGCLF
Chain of Neurogenic locus notch homolog protein 2 (Homo sapiens) (Q04721 whole entry, looked up, canonical isoform): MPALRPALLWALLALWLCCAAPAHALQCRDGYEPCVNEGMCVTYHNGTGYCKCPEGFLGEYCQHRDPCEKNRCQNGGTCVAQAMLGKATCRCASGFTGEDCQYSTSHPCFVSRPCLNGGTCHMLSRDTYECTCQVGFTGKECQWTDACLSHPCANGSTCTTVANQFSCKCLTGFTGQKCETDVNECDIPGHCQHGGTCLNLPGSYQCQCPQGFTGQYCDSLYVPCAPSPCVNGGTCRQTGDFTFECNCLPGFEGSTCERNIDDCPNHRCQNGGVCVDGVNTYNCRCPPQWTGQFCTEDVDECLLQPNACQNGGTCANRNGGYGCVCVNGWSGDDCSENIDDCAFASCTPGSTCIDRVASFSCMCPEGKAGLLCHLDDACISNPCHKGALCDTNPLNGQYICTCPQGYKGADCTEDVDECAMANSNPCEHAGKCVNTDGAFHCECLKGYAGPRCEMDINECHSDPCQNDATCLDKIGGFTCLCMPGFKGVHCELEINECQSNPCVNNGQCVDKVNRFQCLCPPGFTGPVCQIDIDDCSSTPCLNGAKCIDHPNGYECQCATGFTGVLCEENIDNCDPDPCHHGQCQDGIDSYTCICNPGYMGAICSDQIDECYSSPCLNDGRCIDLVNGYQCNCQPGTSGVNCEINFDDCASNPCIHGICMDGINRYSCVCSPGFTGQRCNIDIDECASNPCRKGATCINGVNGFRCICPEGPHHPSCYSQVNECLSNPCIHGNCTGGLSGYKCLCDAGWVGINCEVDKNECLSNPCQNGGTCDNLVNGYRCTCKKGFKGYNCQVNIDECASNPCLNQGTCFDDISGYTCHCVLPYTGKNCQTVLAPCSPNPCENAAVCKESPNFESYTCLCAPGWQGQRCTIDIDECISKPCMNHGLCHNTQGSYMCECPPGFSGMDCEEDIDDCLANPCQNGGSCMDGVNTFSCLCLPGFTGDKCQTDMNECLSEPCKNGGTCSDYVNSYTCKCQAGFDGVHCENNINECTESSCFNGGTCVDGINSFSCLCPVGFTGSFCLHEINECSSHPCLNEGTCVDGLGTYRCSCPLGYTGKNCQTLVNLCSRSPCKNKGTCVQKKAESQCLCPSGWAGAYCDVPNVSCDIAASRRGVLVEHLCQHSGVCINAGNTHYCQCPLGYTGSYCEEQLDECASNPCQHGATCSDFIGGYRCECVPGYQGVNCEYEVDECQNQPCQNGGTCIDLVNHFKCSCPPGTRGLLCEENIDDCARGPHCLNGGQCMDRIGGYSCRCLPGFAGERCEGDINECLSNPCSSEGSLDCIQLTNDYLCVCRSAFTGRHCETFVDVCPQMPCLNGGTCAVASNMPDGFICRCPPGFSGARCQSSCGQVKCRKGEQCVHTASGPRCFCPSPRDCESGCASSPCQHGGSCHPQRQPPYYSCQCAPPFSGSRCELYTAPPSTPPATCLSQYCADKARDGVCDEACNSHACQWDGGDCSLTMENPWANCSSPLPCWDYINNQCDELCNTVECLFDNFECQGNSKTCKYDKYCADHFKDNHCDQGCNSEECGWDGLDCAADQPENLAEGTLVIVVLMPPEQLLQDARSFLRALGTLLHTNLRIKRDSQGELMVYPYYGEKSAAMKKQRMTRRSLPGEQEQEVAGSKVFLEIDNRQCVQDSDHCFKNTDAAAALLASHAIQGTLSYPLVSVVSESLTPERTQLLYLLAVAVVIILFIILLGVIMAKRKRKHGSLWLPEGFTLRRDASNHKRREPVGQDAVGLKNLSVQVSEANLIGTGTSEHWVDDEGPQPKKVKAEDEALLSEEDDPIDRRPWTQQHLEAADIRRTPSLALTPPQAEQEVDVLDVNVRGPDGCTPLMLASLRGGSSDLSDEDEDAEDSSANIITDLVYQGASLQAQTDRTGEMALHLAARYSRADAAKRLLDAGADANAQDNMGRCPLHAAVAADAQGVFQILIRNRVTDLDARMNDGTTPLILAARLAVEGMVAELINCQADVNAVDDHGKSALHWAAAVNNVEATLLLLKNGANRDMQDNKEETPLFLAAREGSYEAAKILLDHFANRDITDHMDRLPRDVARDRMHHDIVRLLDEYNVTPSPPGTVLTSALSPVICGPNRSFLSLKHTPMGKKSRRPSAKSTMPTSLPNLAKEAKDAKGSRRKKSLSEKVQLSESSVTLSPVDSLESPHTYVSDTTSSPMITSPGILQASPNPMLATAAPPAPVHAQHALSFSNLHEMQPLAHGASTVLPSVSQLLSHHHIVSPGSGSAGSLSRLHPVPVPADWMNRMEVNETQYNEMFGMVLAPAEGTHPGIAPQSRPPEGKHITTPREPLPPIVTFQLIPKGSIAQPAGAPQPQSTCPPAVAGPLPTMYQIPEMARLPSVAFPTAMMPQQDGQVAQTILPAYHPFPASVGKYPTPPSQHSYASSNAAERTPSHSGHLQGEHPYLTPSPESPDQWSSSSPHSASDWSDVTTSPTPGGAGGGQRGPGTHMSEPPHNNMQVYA

Turning to `O=C1C[C@@H](O)[C@@H](O)[C@@H]2[C@@H]3C(=O)N(C[C@@H]4CCCO4)C(=O)[C@@H]3CC[C@H]12`, the composite z-score was -0.469 in [1]; 0.207 in experiment [2]; -0.0901 in experiment [3]; 0.377 in experiment [4]; 0.733 in [5]; 0.17 in experiment [6]. Moreover, the composite z-score in [7] was 0.723; in [9], 0.158; in [10], -0.487; in experiment [11], 0.578; in experiment [15] it was 0.493; in experiment [17] it was -0.108. Besides, the composite z-score in [18] was 0.394; in [19], 0.652; in experiment [20], -0.0118. In addition, the z-score in experiment [8] is -0.0616 (inactive); in experiment [12], 0.788 (inactive); in [13], -0.563 (inactive); in experiment [14] it was 0.672 (inactive); in experiment [16] it was 0.701 (inactive).

On to `COC(=O)CC=C[C@@H](C)[C@@H](C=NO[C@@H]1O[C@H](COC(C)=O)[C@@H](OC(C)=O)[C@H](OC(C)=O)[C@H]1OC(C)=O)NS(=O)(=O)c1ccc(C)cc1`, for which the composite z-score in [1] was -0.486; in experiment [2], 0.969; in [3], -0.158; in [4], 0.367; in experiment [5] it was 1.11; in [6], -0.993. Also, the composite z-score in [7] was -1.37; in experiment [9], 0.068; in experiment [10], -0.0645; in experiment [11] it was 1.41; in experiment [15], -0.147; in experiment [17], -0.134. Further, the figures for the composite z-score in [18], in experiment [19] and in experiment [20] were 0.521, 0.545 and -0.152, respectively. Besides, the z-score is -0.443 (inactive) in experiment [8]; 0.0457 (inactive) in experiment [12]; -0.23 (inactive) in [13]; -0.615 (inactive) in [14]; -1.32 (inactive) in experiment [16].

Consider `C#CCCCON=C1C[C@@H](O)[C@@H](O)[C@@H]2[C@@H]3C(=O)N(c4ccc(F)cc4F)C(=O)[C@@H]3CC[C@@H]12`, for which the composite z-score in experiment [1] is -0.398; in [2], 1.69; in experiment [3], -0.138; in [4] it was 0.103; in experiment [5] it was 0.329; in experiment [6], 0.0095. Besides, the composite z-score is -0.114 in [7]; 0.0638 in experiment [9]; 0.235 in experiment [10]; 0.108 in experiment [11]; -0.261 in experiment [15]; -0.124 in experiment [17]. The composite z-score is 0.561 in experiment [18], 0.0521 in experiment [19] and -0.112 in experiment [20]. The z-score was -0.236 (inactive) in experiment [8]; -0.326 (inactive) in experiment [12]; -0.117 (inactive) in [13]; -1.3 (inactive) in [14]; 0.336 (inactive) in experiment [16].

Take `CC(=O)Nc1ccc([C@@H]2N[C@H](C(=O)O)CC[C@H]2C)cc1`: the composite z-score was -0.508 in experiment [1]; 0.301 in [2]; -0.135 in experiment [3]; 0.426 in experiment [4]; 0.785 in [5]; 0.0589 in experiment [6]. The composite z-score in experiment [7] is 0.151; in experiment [9], 0.296; in experiment [10], -0.0618; in experiment [11] it was 0.0579; in [15] it was 0.184; in [17], -0.139. Besides, the composite z-score in experiment [18] was 0.399; in [19], 0.626; in [20], -0.0493. The z-score in experiment [8] was 0.564 (inactive); in [12] it was 0.216 (inactive); in experiment [13] it was -0.228 (inactive); in experiment [14] it was 0.634 (inactive); in experiment [16], 0.622 (inactive).

`O=C1[C@H]2[C@H]3[C@H](O)[C@H](O)CC(=NOCc4ccccc4)[C@@H]3CC[C@H]2C(=O)N1c1ccc(F)cc1F`: the composite z-score is 1.17 in experiment [1]; -0.0135 in [2]; -0.197 in [3]; 0.423 in experiment [4]; 0.104 in experiment [5]; -0.0591 in experiment [6]. The composite z-score was -0.646 in [7]; 0.0704 in experiment [9]; -0.236 in experiment [10]; -0.755 in experiment [11]; 0.324 in experiment [15]; -0.205 in experiment [17]. Further, the composite z-score in experiment [18] is 0.358; in [19], -0.283; in [20], -0.125. Besides, the z-score was -0.738 (inactive) in experiment [8]; -1.94 (inactive) in [12]; -0.469 (inactive) in experiment [13]; -0.996 (inactive) in [14]; -0.778 (inactive) in experiment [16].

Values taken from PubChem BioAssay.
